Source: PubChem BioAssay (EPA / NIEHS)
“And” between values parts separate entries of the source, which are not always exact repeats. Equal values may be shown once. Records with an inconclusive call do not appear. The source holds several records for some structures; these can differ, active in one and inactive in another. The source made the active and inactive calls. How the source made its calls, unless noted: active means hit-call score of the fitted dose curve at least 0.9, where 1 is the maximum; inactive means score below 0.9.

Legend:
[1] = target: Estrogen-related receptor gamma (Homo sapiens) (UniProt P62508); assay: ATG_ERRg_TRANS: Attagene TRANS-FACTORIAL HepG2 Assay for human Estrogen-Related Receptor gamma (ERRg) (AID 2282977; active means hit-call score of the fitted dose curve at least 0.9, where 1 is the maximum;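 further: hits increase reporter signal over DMSO so potencies reflect activators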); details: HepG2 Attagene TRANS reporter, ERRg transactivation
Sequence of Estrogen-related receptor gamma (Homo sapiens) (P62508 whole entry, looked up, the tested form may be a part): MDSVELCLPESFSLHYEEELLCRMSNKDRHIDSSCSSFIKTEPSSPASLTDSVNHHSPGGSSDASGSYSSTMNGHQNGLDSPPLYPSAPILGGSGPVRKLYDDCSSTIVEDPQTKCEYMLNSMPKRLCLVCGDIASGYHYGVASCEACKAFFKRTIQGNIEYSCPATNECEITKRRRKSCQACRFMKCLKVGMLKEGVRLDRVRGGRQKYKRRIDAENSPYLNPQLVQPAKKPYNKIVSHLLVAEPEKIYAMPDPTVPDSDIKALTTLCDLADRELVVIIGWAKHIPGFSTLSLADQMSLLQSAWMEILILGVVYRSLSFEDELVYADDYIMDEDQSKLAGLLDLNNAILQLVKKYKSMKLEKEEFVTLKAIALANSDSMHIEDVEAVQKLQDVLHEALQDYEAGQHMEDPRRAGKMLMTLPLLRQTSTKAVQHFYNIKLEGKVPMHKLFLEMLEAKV
Method in brief: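 HepG2 cells transiently transfected with multiplexed GAL4-UAS reporter units driven by chimeric NR-Gal4 proteins; 24 h exposure. Reporter mRNA quantified by RT-PCR, fluorescent labelling, HpaI digestion and capillary electrophoresis; gain of signal vs DMSO.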

[2] = target: Glucocorticoid receptor (Homo sapiens) (UniProt P04150); assay: ATG_GR_TRANS: Attagene TRANS-FACTORIAL HepG2 Assay for human Glucocorticoid Receptor (GR) (AID 2282978; active means hit-call score of the fitted dose curve at least 0.9, where 1 is the maximum;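 further: activators score as hits since higher reporter transcript over DMSO is fitted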); details: HepG2 Attagene TRANS GR reporter, mRNA transcription
Sequence of Glucocorticoid receptor (Homo sapiens) (P04150 whole entry, looked up, the tested form may be a part): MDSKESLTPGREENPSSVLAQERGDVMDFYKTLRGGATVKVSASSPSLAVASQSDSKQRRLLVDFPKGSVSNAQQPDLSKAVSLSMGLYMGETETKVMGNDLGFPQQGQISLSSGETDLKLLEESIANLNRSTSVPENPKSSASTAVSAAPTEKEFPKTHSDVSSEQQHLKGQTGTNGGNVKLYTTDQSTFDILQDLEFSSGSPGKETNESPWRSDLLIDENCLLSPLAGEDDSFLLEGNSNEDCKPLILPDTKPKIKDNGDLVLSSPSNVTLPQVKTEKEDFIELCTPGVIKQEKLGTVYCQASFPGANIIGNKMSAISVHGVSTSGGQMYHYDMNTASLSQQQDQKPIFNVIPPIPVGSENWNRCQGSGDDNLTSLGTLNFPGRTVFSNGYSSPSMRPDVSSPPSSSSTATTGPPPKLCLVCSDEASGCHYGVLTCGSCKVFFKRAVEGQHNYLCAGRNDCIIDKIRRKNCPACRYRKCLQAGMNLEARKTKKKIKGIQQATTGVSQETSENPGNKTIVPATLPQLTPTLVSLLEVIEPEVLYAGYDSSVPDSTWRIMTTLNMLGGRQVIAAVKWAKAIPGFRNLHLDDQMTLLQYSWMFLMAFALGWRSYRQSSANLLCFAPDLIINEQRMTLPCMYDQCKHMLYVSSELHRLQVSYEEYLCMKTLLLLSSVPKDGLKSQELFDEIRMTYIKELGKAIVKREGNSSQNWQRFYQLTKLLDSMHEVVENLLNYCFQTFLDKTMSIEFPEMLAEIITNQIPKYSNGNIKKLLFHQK
Method in brief: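 Fluorescent capillary-electrophoresis quantitation of reporter mRNA is the readout, taken 24 h after dosing human HepG2 cells carrying transiently transfected GAL4-UAS reporter units activated by chimeric NR-GAL4 fusions; activity scored as induction over DMSO.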

[3] = target: Oxysterols receptor LXR-beta (Homo sapiens) (UniProt P55055); assay: ATG_LXRb_TRANS: Attagene TRANS-FACTORIAL HepG2 Assay for human Liver X Receptor beta (LXRb) (AID 2282981; active means hit-call score of the fitted dose curve at least 0.9, where 1 is the maximum); details: HepG2 Attagene TRANS GAL4-LXRb reporter, mRNA
Sequence of Oxysterols receptor LXR-beta (Homo sapiens) (P55055 whole entry, looked up, the tested form may be a part): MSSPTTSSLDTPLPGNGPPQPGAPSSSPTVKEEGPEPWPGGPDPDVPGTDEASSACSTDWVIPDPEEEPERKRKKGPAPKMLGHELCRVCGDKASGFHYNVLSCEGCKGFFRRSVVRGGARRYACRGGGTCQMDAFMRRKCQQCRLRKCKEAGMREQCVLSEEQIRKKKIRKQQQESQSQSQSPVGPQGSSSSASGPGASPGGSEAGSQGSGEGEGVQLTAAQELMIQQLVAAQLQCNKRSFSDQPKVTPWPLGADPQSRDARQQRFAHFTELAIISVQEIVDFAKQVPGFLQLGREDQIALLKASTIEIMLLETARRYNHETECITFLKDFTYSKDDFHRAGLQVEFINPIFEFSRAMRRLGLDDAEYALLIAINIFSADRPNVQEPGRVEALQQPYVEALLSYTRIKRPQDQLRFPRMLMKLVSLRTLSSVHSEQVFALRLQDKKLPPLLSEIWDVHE
Method in brief: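 HepG2 cells transiently transfected with GAL4-UAS reporter units for chimeric NR-Gal4 proteins, dosed for 24 h. Reporter transcripts measured by RT-PCR and capillary electrophoresis; gain-of-signal fitting relative to DMSO.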

[4] = target: Hepatocyte nuclear factor 4-alpha (Homo sapiens) (UniProt P41235); assay: ATG_HNF4a_TRANS: Attagene TRANS-FACTORIAL HepG2 Assay for human Hepatocyte Nuclear Factor 4 alpha (HNF4a) (AID 2282982; active means hit-call score of the fitted dose curve at least 0.9, where 1 is the maximum); details: HepG2 HNF4a transactivation reporter, mRNA readout
Sequence of Hepatocyte nuclear factor 4-alpha (Homo sapiens) (P41235 whole entry, looked up, the tested form may be a part): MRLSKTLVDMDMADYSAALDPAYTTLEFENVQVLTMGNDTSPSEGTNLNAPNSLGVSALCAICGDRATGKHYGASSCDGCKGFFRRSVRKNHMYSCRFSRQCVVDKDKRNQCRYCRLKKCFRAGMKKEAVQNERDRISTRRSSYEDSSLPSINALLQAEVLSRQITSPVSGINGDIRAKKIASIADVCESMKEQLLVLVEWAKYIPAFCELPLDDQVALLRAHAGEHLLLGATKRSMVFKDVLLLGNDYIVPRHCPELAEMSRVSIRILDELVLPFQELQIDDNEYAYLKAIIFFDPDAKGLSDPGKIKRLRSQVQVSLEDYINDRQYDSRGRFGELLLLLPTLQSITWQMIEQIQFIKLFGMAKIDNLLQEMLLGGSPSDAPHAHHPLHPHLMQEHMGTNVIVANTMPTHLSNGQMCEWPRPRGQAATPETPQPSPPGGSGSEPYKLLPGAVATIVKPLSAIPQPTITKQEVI
Method in brief: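 HepG2 cells transiently transfected with HNF4a-Gal4 chimera and GAL4-UAS reporter units, dosed for 24 h. Reporter mRNA measured by RT-PCR, fluorescent primer extension and capillary electrophoresis; gain-of-signal fitted relative to DMSO.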

[5] = ATG_M_06_TRANS: Attagene TRANS-FACTORIAL HepG2 Assay for M06 Transcription Factor (Internal Marker) (AID 2282983; active means hit-call score of the fitted dose curve at least 0.9, where 1 is the maximum); details: HepG2 Attagene TRANS M06 internal marker reporter
Method in brief: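 Measured by capillary electrophoresis of fluorescently labelled RT-PCR products, this endpoint reflects reporter mRNA in HepG2 cells harbouring exogenous NR-GAL4 reporter constructs after 24 h exposure, with DMSO as baseline.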

[6] = ATG_M_32_TRANS: Attagene TRANS-FACTORIAL HepG2 Assay for M32 Transcription Factor (Internal Marker) (AID 2282984; active means hit-call score of the fitted dose curve at least 0.9, where 1 is the maximum); details: HepG2 Attagene TRANS M32 internal marker reporter
Method in brief: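 HepG2 cells transiently transfected with GAL4-UAS reporter units, dosed for 24 hours. Reporter mRNA quantified by RT-PCR, 6-FAM labelling, HpaI digestion and capillary electrophoresis; internal-marker signal fitted upward relative to DMSO.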

[7] = target: Nuclear receptor subfamily 4 group A member 2 (Homo sapiens) (UniProt P43354); assay: ATG_NURR1_TRANS: Attagene TRANS-FACTORIAL HepG2 Assay for human Nuclear Receptor Related Protein 1 (NURR1) (AID 2282985; active means hit-call score of the fitted dose curve at least 0.9, where 1 is the maximum); details: HepG2 Attagene TRANS reporter, mRNA readout
Sequence of Nuclear receptor subfamily 4 group A member 2 (Homo sapiens) (P43354 whole entry, looked up, the tested form may be a part): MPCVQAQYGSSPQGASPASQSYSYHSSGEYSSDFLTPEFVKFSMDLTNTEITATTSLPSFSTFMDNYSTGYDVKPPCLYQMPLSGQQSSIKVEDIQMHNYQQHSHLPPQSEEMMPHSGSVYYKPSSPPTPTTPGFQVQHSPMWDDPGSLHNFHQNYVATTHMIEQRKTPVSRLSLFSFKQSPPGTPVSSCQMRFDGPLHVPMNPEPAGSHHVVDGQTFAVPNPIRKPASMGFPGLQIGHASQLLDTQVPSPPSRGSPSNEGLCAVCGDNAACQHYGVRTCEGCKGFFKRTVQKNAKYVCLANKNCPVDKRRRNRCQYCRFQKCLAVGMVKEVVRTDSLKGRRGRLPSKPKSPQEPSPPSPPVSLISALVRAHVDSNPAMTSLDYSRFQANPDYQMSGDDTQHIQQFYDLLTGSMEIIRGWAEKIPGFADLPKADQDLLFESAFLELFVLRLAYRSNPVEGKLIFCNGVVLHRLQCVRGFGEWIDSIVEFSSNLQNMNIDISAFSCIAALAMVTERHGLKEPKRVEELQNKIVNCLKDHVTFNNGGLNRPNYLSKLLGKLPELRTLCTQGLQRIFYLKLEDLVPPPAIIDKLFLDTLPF
Method in brief: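 HepG2 cells transiently transfected with NURR1-Gal4 chimera and GAL4-UAS reporter units; after 24 hr compound exposure, reporter mRNA quantified by RT-PCR and capillary electrophoresis; gain of signal fitted against DMSO.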

[8] = target: Transcriptional activator Myb (Homo sapiens) (UniProt P10242); assay: ATG_Myb_CIS: Attagene CIS-FACTORIAL HepG2 Assay for human Myeloblastosis (Myb) Proto-Oncogene Transcription Factor (AID 2282986); details: HepG2 Attagene CIS-FACTORIAL Myb reporter transcription; actives raise or lower the signal
Sequence of Transcriptional activator Myb (Homo sapiens) (P10242 whole entry, looked up): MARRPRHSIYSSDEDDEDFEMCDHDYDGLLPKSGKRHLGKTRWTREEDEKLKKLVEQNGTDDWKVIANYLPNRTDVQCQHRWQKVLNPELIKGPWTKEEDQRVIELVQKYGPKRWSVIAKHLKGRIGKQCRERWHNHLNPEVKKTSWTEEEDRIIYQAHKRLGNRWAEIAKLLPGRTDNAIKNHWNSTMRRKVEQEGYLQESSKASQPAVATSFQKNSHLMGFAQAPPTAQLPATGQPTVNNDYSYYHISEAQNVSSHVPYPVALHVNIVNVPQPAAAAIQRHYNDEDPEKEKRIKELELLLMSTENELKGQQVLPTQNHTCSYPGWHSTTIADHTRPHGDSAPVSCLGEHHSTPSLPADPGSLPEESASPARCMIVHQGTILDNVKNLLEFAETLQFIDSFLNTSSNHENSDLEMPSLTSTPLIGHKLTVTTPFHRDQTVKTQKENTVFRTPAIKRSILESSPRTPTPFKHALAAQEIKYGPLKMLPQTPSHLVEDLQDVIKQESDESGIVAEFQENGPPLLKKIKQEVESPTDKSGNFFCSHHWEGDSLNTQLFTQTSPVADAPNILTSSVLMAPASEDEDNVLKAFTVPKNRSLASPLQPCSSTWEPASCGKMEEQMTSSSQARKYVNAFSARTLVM
Method in brief: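 Reporter transcript levels, quantified by fluorescent RT-PCR and capillary electrophoresis, serve as the read-out. Transfected HepG2 cells carrying cis-promoter reporter units are dosed for 24 hours, and curves are fitted bidirectionally against DMSO controls.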

[9] = target: Nuclear respiratory factor 1 (Homo sapiens) (UniProt Q16656); assay: ATG_NRF1_CIS: Attagene CIS-FACTORIAL HepG2 Assay for human Nuclear Respiratory Factor 1 (NRF1) Orphan Gene (AID 2282987); details: HepG2 NRF1 cis-element reporter, Attagene multiplex; actives raise or lower the signal
Sequence of Nuclear respiratory factor 1 (Homo sapiens) (Q16656 whole entry, looked up): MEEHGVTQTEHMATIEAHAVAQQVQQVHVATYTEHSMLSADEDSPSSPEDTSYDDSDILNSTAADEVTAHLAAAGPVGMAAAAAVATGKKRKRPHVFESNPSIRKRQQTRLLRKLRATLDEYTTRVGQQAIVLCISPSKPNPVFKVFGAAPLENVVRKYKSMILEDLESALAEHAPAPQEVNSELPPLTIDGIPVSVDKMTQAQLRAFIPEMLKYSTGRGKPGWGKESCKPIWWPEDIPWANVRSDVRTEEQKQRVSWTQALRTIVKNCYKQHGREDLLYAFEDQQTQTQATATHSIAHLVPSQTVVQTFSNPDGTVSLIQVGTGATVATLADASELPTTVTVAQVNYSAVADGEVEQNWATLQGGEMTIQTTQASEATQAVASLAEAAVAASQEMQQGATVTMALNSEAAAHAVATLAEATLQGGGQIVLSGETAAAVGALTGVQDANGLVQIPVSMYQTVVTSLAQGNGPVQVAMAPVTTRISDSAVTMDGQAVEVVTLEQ
Method in brief: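 Multiplexed cis-reporter assay, HepG2 cells, 24 h treatment. Total RNA → oligo(dT) RT → PCR with reporter-specific primers → 6-FAM primer extension → HpaI cut → CE. Bidirectional fit vs DMSO.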

[10] = ATG_NFI_CIS: Attagene CIS-FACTORIAL HepG2 Assay for human Nuclear Factor I (NFI) (AID 2282989); details: HepG2 cis-regulatory reporter, NFI response element transcription; actives raise or lower the signal
Method in brief: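 Reporter transcription driven by endogenous transcription factors in HepG2 cells; 24 h treatment. Quantitation by labelled RT-PCR fragments on capillary electrophoresis, gain- or loss-of-signal relative to DMSO.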

[11] = target: Myc proto-oncogene protein (Homo sapiens) (UniProt P01106); assay: ATG_Myc_CIS: Attagene CIS-FACTORIAL HepG2 Assay for human Myelocytomatosis (Myc) Proto-Oncogene Transcription Factor (AID 2282990); details: HepG2, Attagene cis-reporter transcription factor activity; actives raise or lower the signal
Sequence of Myc proto-oncogene protein (Homo sapiens) (P01106 whole entry, looked up, the tested form may be a part): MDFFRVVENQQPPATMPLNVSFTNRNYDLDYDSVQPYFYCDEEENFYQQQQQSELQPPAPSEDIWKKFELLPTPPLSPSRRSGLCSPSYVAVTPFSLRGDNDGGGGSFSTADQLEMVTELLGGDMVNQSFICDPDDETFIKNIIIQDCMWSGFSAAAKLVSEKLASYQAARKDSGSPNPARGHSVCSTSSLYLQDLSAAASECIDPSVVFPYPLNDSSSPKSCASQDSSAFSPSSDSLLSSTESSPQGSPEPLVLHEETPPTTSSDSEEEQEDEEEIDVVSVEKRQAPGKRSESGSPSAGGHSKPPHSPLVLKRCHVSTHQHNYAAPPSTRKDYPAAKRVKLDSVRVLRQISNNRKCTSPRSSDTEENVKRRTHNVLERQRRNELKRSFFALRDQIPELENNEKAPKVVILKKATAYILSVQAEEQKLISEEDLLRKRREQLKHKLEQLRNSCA
Method in brief: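 Fluorescence intensity of reporter-specific cDNA fragments, separated by capillary electrophoresis, gives the signal. Transfected HepG2 cells carrying cis-promoter reporter constructs are incubated with compound for 24 h; DMSO serves as baseline.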

[12] = ATG_NF_kB_CIS: Attagene CIS-FACTORIAL HepG2 Assay for human Nuclear Factor Kappa B (NF-kB) (AID 2282991); details: HepG2 Attagene cis-factorial NF-kB reporter mRNA; actives raise or lower the signal
Method in brief: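 Transient MRTU transfection of human HepG2 liver cells → 24 h chemical exposure → total RNA, oligo(dT) RT → PCR, 6-FAM primer extension, HpaI digest 2 h 37 C → CE fragment analysis. Bidirectional fitting, DMSO negative control.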

[13] = ATG_NRF2_ARE_CIS: Attagene CIS-FACTORIAL HepG2 Assay for human Nuclear Factor Erythroid 2 Related Factor 2 (NFR2) response to Antioxidant Response Elements (ARE) (AID 2282992); details: HepG2 Attagene ARE/NRF2 reporter, transcription factor activity; actives raise or lower the signal;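 on AC50: reporter mRNA level measured by RT-PCR and capillary electrophoresis fluorescence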
Method in brief: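 HepG2 cells transiently transfected with multiplexed cis-regulated reporter transcription units measure endogenous transcription factor activity. Reporter mRNA at 24 h is quantified by RT-PCR, fluorescent labelling and capillary electrophoresis, with bidirectional fitting relative to DMSO.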

[14] = ATG_Oct_MLP_CIS: Attagene CIS-FACTORIAL HepG2 Assay for human Octamer-Binding Transcription Factor (Oct) (AID 2282993); details: HepG2 Attagene cis-factorial Oct reporter, mRNA; actives raise or lower the signal
Method in brief: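 Transfected HepG2 cells, 24 h treatment. Reporter mRNA quantified by RT-PCR–capillary electrophoresis; bidirectional fitting against DMSO.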

[15] = BSK_3C_TissueFactor: BioMAP Diversity Plus: 3C Assay for Tissue Factor Biomarker Activity (AID 2282997); details: BioMAP 3C HUVEC, tissue factor biomarker readout; actives raise or lower the signal
Method in brief: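 Values derive from bidirectional curve fitting against DMSO of Tissue Factor ELISA signals, taken 24 h after dosing primary human umbilical vein endothelial cells.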

[16] = BSK_3C_uPAR: BioMAP Diversity Plus: 3C Assay for Urokinase-type plasminogen activator receptor (uPAR) Biomarker Activity (AID 2282998); details: BioMAP 3C HUVEC, uPAR biomarker ELISA; actives raise or lower the signal
Method in brief: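 Readout: ELISA for surface uPAR. System: human umbilical vein endothelial primary cells, 24 h after chemical exposure. Analysis: bidirectional fit, DMSO baseline.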

[17] = target: Cellular tumor antigen p53 (Homo sapiens) (UniProt P04637); assay: ATG_p53_CIS: Attagene CIS-FACTORIAL HepG2 Assay for human p53 Transcription Factor (AID 2282994); details: HepG2 p53 cis-element reporter, Attagene mRNA; actives raise or lower the signal
Sequence of Cellular tumor antigen p53 (Homo sapiens) (P04637 whole entry, looked up): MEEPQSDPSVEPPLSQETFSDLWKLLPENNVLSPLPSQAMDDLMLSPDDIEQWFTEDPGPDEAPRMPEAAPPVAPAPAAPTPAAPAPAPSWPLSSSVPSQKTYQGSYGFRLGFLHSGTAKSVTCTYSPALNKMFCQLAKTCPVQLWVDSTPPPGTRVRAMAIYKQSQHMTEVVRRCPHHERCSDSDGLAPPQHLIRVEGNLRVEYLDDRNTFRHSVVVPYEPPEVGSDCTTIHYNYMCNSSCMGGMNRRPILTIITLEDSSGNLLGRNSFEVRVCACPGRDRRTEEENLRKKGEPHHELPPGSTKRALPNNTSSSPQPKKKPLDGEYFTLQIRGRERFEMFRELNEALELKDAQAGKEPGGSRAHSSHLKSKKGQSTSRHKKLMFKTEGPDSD
Method in brief: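 HepG2 cells transiently transfected with multiplexed cis-regulated reporter transcription units read endogenous TF activity. After 24 h compound exposure, reporter mRNA was quantified by RT-PCR, fluorescent labelling, HpaI digestion and capillary electrophoresis; bidirectional fits versus DMSO baseline.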

[18] = target: Bile acid receptor (Homo sapiens) (UniProt Q96RI1); assay: ATG_FXR_TRANS: Attagene TRANS-FACTORIAL HepG2 Assay for Farnesoid X Receptor (FXR) (AID 2282979; active means hit-call score of the fitted dose curve at least 0.9, where 1 is the maximum;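 further: hits raise reporter mRNA above DMSO so AC50 marks FXR activation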); details: HepG2 Attagene TRANS FXR-GAL4 reporter transcription
Method in brief: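 Chimeric FXR-GAL4 activity in transiently transfected human HepG2 liver cells is scored as induction of reporter mRNA after 24 h of dosing. Detection uses RT-PCR with fluorescent labelling and capillary electrophoresis, with DMSO serving as baseline.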

Measured: AC50

CCc1nn(C)c(C(=O)NCc2ccc(C(C)(C)C)cc2)c1Cl
inactive: [1] | [2] | [4] | [5] | [8] | [9] | [11]
active: [3] 0.343 µM | [10] 0.353 µM | [12] 0.709 µM | [13] 214 nM | [14] 0.397 µM | [17] 1.9 µM | [15] 20 µM | [16] 26.7 µM

CC(C)(C)c1ccc(CSc2cnn(C(C)(C)C)c(=O)c2Cl)cc1
active: [9] 19.1 µM | [13] 91.2 nM | [14] 0.024 µM | [16] 8.48 µM
not listed: [12] | [18]
inactive: all other assays above

COc1nc(C)nc(NC(=O)NS(=O)(=O)c2ccccc2CCC(F)(F)F)n1
inactive: [1] | [2] | [18] | [3] | [4] | [5] | [6] | [7] | [8] | [9] | [10] | [11] | [12] | [13] | [14] | [17] | [15] | [16]
active: [13] 16.7 µM and 31.3 µM

CC1COC(Cn2cncn2)(c2ccc(Oc3ccc(Cl)cc3)cc2Cl)O1 (stereo not given)
active: [13] 1880 nM | [14] 2.45 µM | [15] 31.5 µM | [16] 28.4 µM
not listed: [4] | [7] | [12]
inactive: all other assays above

O=C(Nc1ccccc1)Nc1ccnc(Cl)c1
active: [7] 50 µM | [12] 30.1 µM | [13] 13700 nM | [14] 33.5 µM
not listed: [5] | [18]
inactive: all other assays above
